Consider 40 compounds from PubChem BioAssay (EPA / NIEHS).

The structures appear in SMILES notation. Calls of active or inactive are those of the source. How the source made its calls: active means hit-call score of the fitted dose curve at least 0.9, where 1 is the maximum; inactive means score below 0.9.

Read-out in the experiment: Monokine induced gamma interferon (MIG), CXCL9 (gene 4283)
The experiment can be described thus: BSK_3C_MIG: BioMAP Diversity Plus: 3C Assay for Monokine induced gamma interferon (MIG) Biomarker Activity (AID 2283021).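 On AC50: MIG protein level measured by immunoassay in the treated endothelial cultures.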 The settings on record: primary human endothelial cells (HUVEC); actives raise or lower the signal. On the procedure:
BSK_3C is a cell-based, multiplexed-readout assay that uses umbilical vein endothelium, a human vascular primary cell, with measurements taken at 24 hours after chemical dosing in a 96-well plate.BSK_3C_MIG is an assay component measured in the BSK_3C assay. It measures MIG antibody related to regulation of gene expression using ELISA technology.Data from the assay component BSK_3C_MIG was analyzed into 1 assay endpoint. This assay endpoint, BSK_3C_MIG, was analyzed with bidirectional fitting relative to DMSO as the negative control and baseline of activity. Using a type of binding reporter, gain or loss-of-signal activity can be used to understand changes in the signaling as they relate to the gene CXCL9. Furthermore, this assay endpoint can be referred to as a primary readout, because this assay has produced multiple assay endpoints where this one serves a signaling function. To generalize the intended target to other relatable targets, this assay endpoint is annotated to the cytokine intended target family, where the subfamily is chemotactic factor.
The levels of cell surface (or secreted, indicated by the prefix "s") biomarker endpoints were measured by ELISA. Overt cytotoxicity to cells in confluent adherent cultures (all systems other than the BT system) was assessed by measuring total protein levels using sulforhodamine B (SRB) staining in parallel cultures at the time of biomarker measurements, indicated as SRB endpoints. For proliferation assays for adherent cell types, individual cell types are cultured at sub-confluence and relative cell numbers quantified by SRB staining at time points optimized for each system (48 h: 3C and CASM3C systems; 72 h: BT and HDF3CGF systems; 96 h: SAg system). SRB was performed by staining cells with 0.1% SRB after fixation with 10% TCA and reading wells at 560 nm.Viability and proliferation of PBMC (T cells) was quantified by Alamar Blue reduction for the SAg and BT systems. For PBMC viability (referred to as PBMC Cytotoxicity within the assay endpoint names), cells were plated (75,000/well in a 96-well plate) and then chemical samples added for 1 h before addition of activators, SEB and TSST-1 (20 ng/mL final concentration each). Cells were incubated for 90 h. Then, Alamar Blue (20 uL/well) (Invitrogen, Cat DAL1100) was added for 6 h, and the plates were read with a fluorescence microplate reader at 546/580 nm (excitation/emission). For PBMC proliferation, cells were plated and activated as above but incubated for only 16 h prior to addition of Alamar Blue. Plates were read after 6 h.
As to `CCCCCCCC(=O)OC`, the result was inactive.

Turning to `C#CC(O)C(CC)CCCC` (stereo not given), the outcome was inactive.

Consider `CC(=O)[C@@]1(O)CC[C@H]2[C@@H]3CCC4=CC(=O)CC[C@]4(C)[C@H]3CC[C@@]21C`, for which the result was inactive.

Consider `OCC(O)CO`, for which the outcome was inactive.

Regarding `CC(=O)O[C@]1(C(C)=O)CC[C@H]2[C@@H]3C=C(Cl)C4=CC(=O)[C@@H]5C[C@@H]5[C@]4(C)[C@H]3CC[C@@]21C`, the result was inactive.

Take `CCCCCCC(C=O)=Cc1ccccc1`: the AC50 was 36.3 µM (active).

`CC(=O)S[C@H](C(=O)N[C@H]1Cc2ccccc2[C@H]2CCC[C@@H](C(=O)O)N2C1=O)C(C)C`: the outcome was inactive.

On to `OCC(CO)n1cnc(-c2ccc(F)cc2)c1-c1ccnc(Oc2ccccc2)n1`, for which the result was inactive.

As for `CCC(C)N(C)C(=O)c1cc2ccccc2c(-c2ccccc2Cl)n1` (stereo not given), the outcome was inactive.

For the compound `Cc1cc(SC2=C(O)C[C@@](CCc3ccc(N)cc3)(C(C)C)OC2=O)c(C(C)(C)C)cc1CO`, the result was inactive.

For `CCCC[C@H]1CN(CC2CCOCC2)C(=O)OC12CCN(C1(C)CCN(C(=O)c3c(C)ncnc3C)CC1)CC2`, the result was inactive.

As to `COC(=O)[C@H]1[C@H]2C[C@@H]3c4[nH]c5cc(OC)ccc5c4CCN3C[C@H]2C[C@@H](OC(=O)c2cc(OC)c(OC)c(OC)c2)[C@@H]1OC`, the result was inactive.

In the case of `COC(=O)CCC(=O)OC`, the outcome was inactive.

Consider `Cc1ccc(C(C)(C)C)c(O)c1`, for which the result was inactive.

`CCCCC(CC)COP(=O)(OCC(CC)CCCC)OCC(CC)CCCC` (stereo not given): the outcome was inactive.

Regarding `CC(C)c1cccc(C(C)C)c1NC(=O)NS(=O)(=O)c1cc(C(C)(C)O)co1`, the result was inactive.

With `CCOCCOCCO`, the outcome was inactive.

`CC(C)c1cccc(C(C)C)c1`: the result was inactive.

In the case of `O=Cc1ccccc1C=O`, the outcome was inactive.

Consider `CCCCCCCCCCCCCCOS(=O)(=O)O`, for which the outcome was inactive.

For `CSc1ccc(Oc2ccc(S(N)(=O)=O)cc2CN(C)C)cc1C`, the result was inactive.

In the case of `CCCCOC(=O)CCCCC(=O)OCCCC`, the outcome was inactive.

Regarding `C=CCc1ccc(OC)c(OC)c1`, the result was inactive.

As for `CC(=O)CC(c1ccccc1)c1c(O)c2ccccc2oc1=O` (stereo not given), the result was inactive.

Take `CC(C)OC(=O)C(C)(C)Oc1ccc(C(=O)c2ccc(Cl)cc2)cc1`: the outcome was inactive.

On to `CC(C)NCC(O)c1ccc(O)c(O)c1` (stereo not given), for which the outcome was inactive.

Turning to `CC(=O)OCC(COC(C)=O)OC(C)=O`, the outcome was inactive.

Take `N[C@@H](Cc1c[nH]c2ccccc12)C(=O)O`: the result was inactive.

As for `O=C(O)CN(CC(=O)O)CC(=O)O`, the outcome was inactive.

On to `CCCCC(CC)CO` (stereo not given), for which the result was inactive.

`NC(=Nc1ccccc1)Nc1ccccc1`: the result was inactive.

As to `CC(C)COC(=O)CCCCC(=O)OCC(C)C`, the result was inactive.

Take `CN(C)C(=O)NC1(c2ccccc2)CCN(CC[C@@]2(c3ccc(F)c(F)c3)CN(C(=O)c3ccccc3)CCO2)CC1`: the result was inactive.

In the case of `Cc1c(C)c2c(c(C)c1O)CCC(C)(COc1ccc(CC3SC(=O)NC3=O)cc1)O2` (stereo not given), the AC50 is 34.2 µM (active).

In the case of `O=C1O[C@H]([C@H](O)CO)C(O)=C1O`, the outcome was inactive.

With `CC(C)(O)c1ccc(CNC(=O)c2cccnc2Oc2ccc(F)cc2)cc1`, the result was inactive.

`O=C1NC(=O)C(c2ccccc2)(c2ccccc2)N1`: the outcome was inactive.

Regarding `O=C(O)CC(O)(CC(=O)O)C(=O)O`, the outcome was inactive.

In the case of `CS(=O)(=O)c1ccc([C@@H](C[C@H]2CCC(=O)C2)C(=O)Nc2cnccn2)cc1Cl`, the outcome was inactive.

On to `Cc1occc(=O)c1O`, for which the outcome was inactive.

As usually defined, the AC50 is the concentration at which the activity in the assay is half-maximal.
